In publication PMC10668032, “Altered binding affinity of SIX1-Q177R correlates with enhanced WNT5A and WNT pathway effector expression in Wilms tumor”:
Whole data set: some 33,000 sequences, median “e-score” near -0.053, cut for the highest 2% near 0.38. The entries come from a sample that favours the highest values as a whole.

target: T1, SIX1 homeodomain (reference allele) (human, UniProt Q15475 108-198); assay: universal protein binding microarray; Universal all-10-mer PBM (8x60K, AMADID 030236), 300 nM GST-tagged protein, Alexa Fluor 488 anti-GST; buffer, salt, pH and temperature not stated (as in Berger); high values mean tight binding; conditions: protein: ivt; tags: N-terminal GST; dsDNA, one strand shown
T1 sequence: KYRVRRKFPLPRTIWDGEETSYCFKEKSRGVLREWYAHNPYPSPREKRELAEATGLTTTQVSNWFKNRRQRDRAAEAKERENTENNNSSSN
In short: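 Binding of GST-tagged homeodomains is given as 8-mer E-scores from the Universal PBM Analysis Suite. The proteins were produced by in vitro transcription/translation, quantified by anti-GST western blot against a recombinant GST standard curve, and applied in duplicate at 300 nM final concentration to universal 'all 10-mer' protein binding microarrays (8×60K format).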

Sequence | binding signal [E-score]
ATATACCA | 0.326 ± 0.0157
AGCTCGAT | 0.227 ± 0.00607
GACCCCGA | 0.162 ± 0.0961
AGAAGTAT | 0.297 ± 0.117
ATCGGCGA | 0.263 ± 0.0285
AATCCGCC | 0.212 ± 0.00218
GATACTGC | 0.44524 ± 0.000438
GATCATGA | 0.273 ± 0.0126
AGCTGATA | 0.357 ± 0.0301
ATCACTGG | 0.215 ± 0.00955
AGACCGAT | 0.179 ± 0.0125
CGGTGAGA | 0.253 ± 0.0378
ACGCGATA | 0.316 ± 0.0166
CATCGATA | 0.308 ± 0.015
CGGCGATC | 0.302 ± 0.0621
CCGAATCC | 0.163 ± 0.0406
AATATCTG | 0.188 ± 0.0693
CGATATCC | 0.476 ± 0.0109
ATCCGGAT | 0.446 ± 0.0263
GATCTCCC | 0.361 ± 0.00166
GGCTGATA | 0.422 ± 0.00103
ACTACCTA | 0.157 ± 0.0187

Sequence | binding signal [E-score]
AGATAATA | 0.245 ± 0.114
CTGGAATC | 0.158 ± 0.0574
CCGGATCA | 0.454 ± 0.013
CTTGATCC | 0.361 ± 0.00995
ATAGATAG | 0.167 ± 0.0369
GATCCTTA | 0.342 ± 0.021
GAGCTGGA | 0.177 ± 0.0153
ACGATCAC | 0.177 ± 0.0336
AGGGGATG | 0.201 ± 0.0454
CACGTATA | 0.304 ± 0.0586
AGGGATTG | 0.203 ± 0.0478
ACATTGAT | 0.154 ± 0.01
CTGGGATA | 0.266 ± 0.0214
GGGACACC | 0.341 ± 0.0406
GAAATATC | 0.262 ± 0.0623
GGGTGTGA | 0.158 ± 0.0496
CATCCGGC | 0.226 ± 0.0528
ACACCCGC | 0.27 ± 0.0197
ATACCCTG | 0.439 ± 0.0103
GAGCAATA | 0.151 ± 0.0211
CCTATATC | 0.352 ± 0.0286
ATCCCAGG | 0.246 ± 0.0889

Sequence | binding signal [E-score]
ACCGATAG | 0.352 ± 0.018
CGAGATAC | 0.381 ± 0.00544
GACGTATC | 0.42 ± 0.0354
ATCATTTG | 0.244 ± 0.0909
ATCCCTGA | 0.272 ± 0.0262
TATACTGA | 0.239 ± 0.00916
CCATATTA | 0.265 ± 0.0697
AGTGATCC | 0.4519 ± 0.00218
ATGTCTCA | 0.2 ± 0.0211
ACTATCAA | 0.253 ± 0.0636
GATGATAC | 0.484 ± 0.00743
CGATAGCG | 0.228 ± 0.0412
GATCGGAA | 0.167 ± 0.0621
AGGGTGTA | 0.313 ± 0.048
ATTATATG | 0.182 ± 0.0439
CGTATAGA | 0.28 ± 0.00298
ACCACACC | 0.174 ± 0.038
CGATGATA | 0.445 ± 0.0281
ATAAGCAG | 0.173 ± 0.00802
ATCTCAAT | 0.183 ± 0.0808
ATCTCAGA | 0.31 ± 0.0258
AATCGGAT | 0.253 ± 0.0252

Sequence | binding signal [E-score]
TCGTATAA | 0.194 ± 0.0979
TATCCGAA | 0.334 ± 0.0355
AGCCGGAT | 0.382 ± 0.0208
ATATATAA | 0.298 ± 0.0548
ATACAACG | 0.152 ± 0.0326
ATCTCGAG | 0.215 ± 0.0177
CCGGATTC | 0.249 ± 0.0385
CATAACAC | 0.161 ± 0.0101
ATCCCGAG | 0.257 ± 0.025
ACTATCGC | 0.2364 ± 0.00196
GATCATAC | 0.3778 ± 0.00307
AGATACTC | 0.402 ± 0.0473
CCCGATAC | 0.438 ± 0.0253
CATGATAC | 0.4813 ± 0.00335
TGGTGACA | 0.156 ± 0.0327
ATGGGGTA | 0.163 ± 0.0446
ATGGATAA | 0.212 ± 0.00686
CAGGTGTC | 0.394 ± 0.0354
GTATTTAA | 0.172 ± 0.0151
GCGATACC | 0.4835 ± 0.00434
